Data taken from the supplement of paper PMC10849652.
About 7,900 targets were measured; listed, in parts, are those with a hit and a random draw of the rest. About 0.6% of all pairs of compound and target were hits.

Tests used:
Assay in all cases: log2 fold change, soluble protein after heating vs DMSO (PISA); higher = thermal stabilisation; K562 cells, 10 uM, 30 min; active = over 0.2 and 3.5 SD of the protein, either way, in both replicates (recomputed)
[1] = compound: CS(=O)(=O)c1ccc(-c2cnc(N)c(C(=O)Nc3ccccc3)n2)cc1
Outline: (§1)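 K562 cells at 2×10^6 cells/mL were treated for 30 min with 10 μM compound, and aliquots were heated for 3 min over 48°C-58°C before pooling. Extraction used PBS with 0.5% NP-40 at 4°C, and soluble protein was the supernatant after 21,000xg for 90 min, measured by TMTpro 16plex LC-MS/MS with channel sums equalised. Thermal stability values, relative to control samples and from duplicates, are log2 fold changes.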

crizotinib = compound: C[C@@H](Oc1cc(-c2cnn(C3CCNCC3)c2)cnc1N)c1c(Cl)ccc(F)c1Cl [crizotinib]
Outline: as §1

[2] = compound: C[C@@H]1COCCN1C2=NC(=NC(=C2)C3(CC3)S(=O)(=O)C)C4=C5C=CNC5=CC=C4
Outline: as §1

[3] = compound: C[C@H](C1=CC=C(C=C1)C(=O)NC2=C3C=CNC3=NC=C2)N
Outline: as §1

duvelisib = compound: C[C@H](Nc1ncnc2nc[nH]c12)c1cc2cccc(Cl)c2c(=O)n1-c1ccccc1 [duvelisib]
Outline: as §1

gandotinib = compound: Cc1cc(Nc2cc(CN3CCOCC3)c3nc(C)c(Cc4ccc(Cl)cc4F)n3n2)n[nH]1 [gandotinib]
Outline: as §1

tozasertib = compound: Cc1cc(Nc2cc(N3CCN(C)CC3)nc(Sc3ccc(NC(=O)C4CC4)cc3)n2)n[nH]1 [tozasertib]
Outline: as §1

[4] = compound: Cc1cc(SCc2sc(-c3ccc(C(F)(F)F)cc3)nc2C)ccc1OCC(=O)O
Outline: as §1

doramapimod = compound: Cc1ccc(-n2nc(C(C)(C)C)cc2NC(=O)Nc2ccc(OCCN3CCOCC3)c3ccccc23)cc1 [doramapimod]
Outline: as §1

ispinesib = compound: Cc1ccc(C(=O)N(CCCN)[C@@H](c2nc3cc(Cl)ccc3c(=O)n2Cc2ccccc2)C(C)C)cc1 [ispinesib]
Outline: as §1

bafetinib = compound: Cc1ccc(NC(=O)c2ccc(CN3CC[C@H](N(C)C)C3)c(C(F)(F)F)c2)cc1Nc1nccc(-c2cncnc2)n1 [bafetinib]
Outline: as §1

[5] = compound: Cc1cccc(CC(=O)N2CCc3c2ccc(-c2cn(C)c4ncnc(N)c24)c3F)n1
Outline: as §1

nilotinib = compound: Cc1cn(-c2cc(NC(=O)c3ccc(C)c(Nc4nccc(-c5cccnc5)n4)c3)cc(C(F)(F)F)c2)cn1 [nilotinib]
Outline: as §1

[6] = compound: Cc1nc(Nc2n[nH]c3c2CN(C(=O)N[C@H](CN(C)C)c2ccccc2)C3(C)C)c2sccc2n1
Outline: as §1

dasatinib = compound: Cc1nc(Nc2ncc(C(=O)Nc3c(C)cccc3Cl)s2)cc(N2CCN(CCO)CC2)n1 [dasatinib]
Outline: as §1

[7] = compound: Cc1ncc(-c2ccnc(Nc3ccc(S(C)(=O)=O)cc3)n2)n1C(C)C
Outline: as §1

[8] = compound: Cn1cc(-c2ccc3c(c2)CCN3C(=O)Cc2cccc(C(F)(F)F)c2)c2c(N)ncnc21
Outline: as §1

[9] = compound: Cn1cc(-c2ccc3nnc(C(F)(F)c4ccc5ncccc5c4)n3n2)cn1
Outline: as §1

tipifarnib = compound: Cn1cncc1[C@@](N)(c1ccc(Cl)cc1)c1ccc2c(c1)c(-c1cccc(Cl)c1)cc(=O)n2C [tipifarnib]
Outline: as §1

mubritinib = compound: FC(F)(F)c1ccc(/C=C/c2nc(COc3ccc(CCCCn4ccnn4)cc3)co2)cc1 [mubritinib]
Outline: as §1

Measured: log2 fold change

CELF2 isoform 3 (UniProt O95319)
inactive: [1] -0.107 | crizotinib 0.098 | [2] 0.006 | [3] -0.038 | duvelisib -0.027 | gandotinib -0.027 | tozasertib -0.054 | [4] 0.102 | doramapimod 0.05 | ispinesib -0.066 | bafetinib 0.014 | [5] -0.005 | nilotinib -0.001 | [6] 0.013 | dasatinib -0.005 | [7] 0.079 | [8] -0.022 | [9] -0.059 | tipifarnib -0.062 | mubritinib -0.006

CDKN2AIP (UniProt Q9NXV6)
inactive: [1] -0.053 | crizotinib 0.01 | [2] -0.132 | [3] -0.004 | duvelisib 0.031 | gandotinib -0.012 | tozasertib -0.024 | [4] 0.021 | doramapimod -0.019 | ispinesib 0.048 | bafetinib 0.034 | [5] 0.021 | nilotinib -0.021 | [6] 0.034 | dasatinib -0.041 | [7] 0.015 | [8] -0.049 | [9] -0.012 | tipifarnib 0.046 | mubritinib -0.011

CSE1L (UniProt P55060)
inactive: [1] 0.008 | crizotinib -0.063 | [2] 0.083 | [3] -0.067 | duvelisib 0.01 | gandotinib -0.174 | tozasertib 0.066 | [4] 0.024 | doramapimod -0.027 | ispinesib -0.003 | bafetinib -0.041 | [5] 0.039 | nilotinib -0.066 | [6] -0.026 | dasatinib -0.08 | [7] 0.012 | [8] -0.005 | [9] 0.007 | tipifarnib -0.101 | mubritinib 0.068

CCAR2 isoform 2 (UniProt Q8N163)
Chain of UniProt Q8N163 (Q8N163 whole entry, looked up): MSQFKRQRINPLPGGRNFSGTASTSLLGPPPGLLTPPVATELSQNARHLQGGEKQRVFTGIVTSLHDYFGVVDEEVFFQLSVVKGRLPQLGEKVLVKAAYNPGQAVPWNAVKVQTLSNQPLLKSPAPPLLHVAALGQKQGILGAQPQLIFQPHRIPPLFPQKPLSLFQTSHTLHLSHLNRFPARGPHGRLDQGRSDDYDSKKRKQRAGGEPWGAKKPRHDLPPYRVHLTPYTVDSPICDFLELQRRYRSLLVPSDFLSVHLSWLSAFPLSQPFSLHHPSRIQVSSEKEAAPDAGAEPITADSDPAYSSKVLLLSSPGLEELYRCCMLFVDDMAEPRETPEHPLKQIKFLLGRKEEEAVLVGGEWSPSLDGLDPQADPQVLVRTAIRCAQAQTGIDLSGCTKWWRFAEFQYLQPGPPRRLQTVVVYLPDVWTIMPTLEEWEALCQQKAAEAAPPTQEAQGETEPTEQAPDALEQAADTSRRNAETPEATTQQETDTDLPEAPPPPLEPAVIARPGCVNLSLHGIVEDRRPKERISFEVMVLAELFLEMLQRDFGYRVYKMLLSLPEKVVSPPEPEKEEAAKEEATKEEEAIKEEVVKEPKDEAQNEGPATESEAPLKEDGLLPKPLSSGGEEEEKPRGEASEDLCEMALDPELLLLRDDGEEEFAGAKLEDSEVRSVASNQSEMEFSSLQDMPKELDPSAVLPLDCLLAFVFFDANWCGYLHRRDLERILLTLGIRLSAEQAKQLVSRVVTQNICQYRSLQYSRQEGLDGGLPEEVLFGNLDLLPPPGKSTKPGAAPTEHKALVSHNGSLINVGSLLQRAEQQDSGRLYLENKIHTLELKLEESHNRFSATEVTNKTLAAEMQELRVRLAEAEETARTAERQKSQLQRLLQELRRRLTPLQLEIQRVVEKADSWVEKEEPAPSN
inactive: [1] -0.037 | crizotinib 0.024 | [2] 0.046 | [3] 0.011 | duvelisib -0.001 | gandotinib -0.093 | tozasertib 0.103 | [4] 0.169 | doramapimod -0.009 | ispinesib -0.063 | bafetinib 0.007 | [5] 0.01 | nilotinib -0.053 | [6] -0.023 | dasatinib -0.176 | [7] -0.157 | [8] -0.009 | [9] 0.042 | tipifarnib 0.011 | mubritinib 0.031

CSTF2 (UniProt P33240)
inactive: [1] 0.016 | crizotinib 0.075 | [2] 0.14 | [3] -0.042 | duvelisib 0.029 | gandotinib 0.048 | tozasertib 0.033 | [4] -0.011 | doramapimod 0.028 | ispinesib 0.068 | bafetinib -0.05 | [5] -0.061 | nilotinib -0.029 | [6] 0.074 | dasatinib 0.007 | [7] 0.047 | [8] -0.011 | [9] -0.014 | tipifarnib 0.028 | mubritinib -0.046

CDK1 (UniProt P06493)
Chain of UniProt P06493 (P06493 whole entry, looked up): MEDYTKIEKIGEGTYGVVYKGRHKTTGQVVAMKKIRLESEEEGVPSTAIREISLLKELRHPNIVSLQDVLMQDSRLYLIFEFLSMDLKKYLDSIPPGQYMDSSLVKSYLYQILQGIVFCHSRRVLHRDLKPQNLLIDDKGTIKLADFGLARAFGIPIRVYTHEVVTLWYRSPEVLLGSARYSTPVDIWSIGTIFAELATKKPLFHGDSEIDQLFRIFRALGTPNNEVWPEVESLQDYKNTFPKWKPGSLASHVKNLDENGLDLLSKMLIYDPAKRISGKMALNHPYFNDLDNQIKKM
inactive: [1] 0.005 | crizotinib -0.128 | [2] -0.005 | [3] -0.019 | duvelisib 0.021 | gandotinib -0.171 | tozasertib -0.057 | [4] 0 | doramapimod -0.031 | ispinesib 0.033 | bafetinib 0.002 | [5] -0.022 | nilotinib 0.022 | [6] -0.196 | dasatinib -0.092 | [7] -0.199 | [8] -0.067 | [9] -0.023 | tipifarnib -0.019 | mubritinib 0.083

CDK5RAP3 isoform 4 (UniProt Q96JB5)
Chain of UniProt Q96JB5 (Q96JB5 whole entry, looked up): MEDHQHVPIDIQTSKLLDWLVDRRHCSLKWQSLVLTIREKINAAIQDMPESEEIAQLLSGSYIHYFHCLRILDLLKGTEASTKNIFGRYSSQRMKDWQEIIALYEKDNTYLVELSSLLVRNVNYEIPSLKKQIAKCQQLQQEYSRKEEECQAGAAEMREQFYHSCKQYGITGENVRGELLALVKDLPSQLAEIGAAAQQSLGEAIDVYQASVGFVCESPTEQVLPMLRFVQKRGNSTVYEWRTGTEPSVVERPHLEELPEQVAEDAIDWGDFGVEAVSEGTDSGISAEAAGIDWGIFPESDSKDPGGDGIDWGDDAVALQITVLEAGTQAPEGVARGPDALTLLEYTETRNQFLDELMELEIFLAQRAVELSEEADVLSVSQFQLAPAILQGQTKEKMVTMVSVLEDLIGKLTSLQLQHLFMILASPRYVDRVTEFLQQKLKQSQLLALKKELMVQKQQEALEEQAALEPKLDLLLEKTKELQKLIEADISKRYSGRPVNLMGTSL
inactive: [1] -0.017 | crizotinib -0.054 | [2] 0.044 | [3] -0.038 | duvelisib 0.005 | gandotinib -0.051 | tozasertib 0.015 | [4] 0.016 | doramapimod -0.033 | ispinesib -0.036 | bafetinib 0.039 | [5] 0.122 | nilotinib -0.094 | [6] 0.012 | dasatinib -0.082 | [7] 0.054 | [8] 0.008 | [9] 0.024 | tipifarnib -0.052 | mubritinib 0.083

CPT2 (UniProt P23786)
inactive: crizotinib -0.42 | [2] 0.06 | [3] -0.01 | duvelisib 0.069 | gandotinib 0.119 | tozasertib -0.049 | doramapimod -0.019 | ispinesib -0.306 | bafetinib -0.115 | [5] 0.008 | nilotinib 0.096 | [6] -0.003 | dasatinib 0.217 | [7] 0.047 | [8] 0.268 | [9] 0.265 | tipifarnib -0.076
active: [1] 0.701 | [4] 1.04 | mubritinib 0.763

COX5B (UniProt P10606)
Chain of UniProt P10606 (P10606 whole entry, looked up): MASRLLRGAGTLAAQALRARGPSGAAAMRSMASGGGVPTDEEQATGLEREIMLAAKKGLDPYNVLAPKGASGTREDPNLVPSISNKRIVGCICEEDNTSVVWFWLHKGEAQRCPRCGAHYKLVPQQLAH
inactive: [1] -0.07 | crizotinib 0.186 | [2] 0.081 | [3] -0.169 | duvelisib 0.124 | gandotinib 0.218 | tozasertib 0.077 | [4] -0.001 | doramapimod 0.022 | ispinesib 0.265 | bafetinib -0.032 | [5] 0.013 | nilotinib 0.026 | [6] 0.011 | dasatinib 0.105 | [7] -0.043 | [8] 0.134 | [9] 0.221 | tipifarnib -0.108 | mubritinib 0.024

COPS3 (UniProt Q9UNS2)
Chain of UniProt Q9UNS2 (Q9UNS2 whole entry, looked up): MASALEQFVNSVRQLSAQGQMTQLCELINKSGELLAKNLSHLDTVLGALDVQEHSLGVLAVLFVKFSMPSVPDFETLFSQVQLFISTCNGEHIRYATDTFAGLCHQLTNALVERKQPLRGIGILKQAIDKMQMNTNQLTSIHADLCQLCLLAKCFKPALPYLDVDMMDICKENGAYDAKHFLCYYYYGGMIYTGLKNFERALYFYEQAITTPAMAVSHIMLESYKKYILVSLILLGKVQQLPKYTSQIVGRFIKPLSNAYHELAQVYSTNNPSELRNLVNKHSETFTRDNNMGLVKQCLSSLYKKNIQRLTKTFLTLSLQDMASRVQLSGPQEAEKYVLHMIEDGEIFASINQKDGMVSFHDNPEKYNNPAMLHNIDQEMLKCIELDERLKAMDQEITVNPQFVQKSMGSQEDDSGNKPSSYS
inactive: [1] 0.018 | crizotinib 0.003 | [2] 0.047 | [3] -0.023 | duvelisib -0.003 | gandotinib -0.087 | tozasertib 0 | [4] -0.006 | doramapimod -0.015 | ispinesib 0.024 | bafetinib -0.05 | [5] -0.027 | nilotinib 0.006 | [6] 0.004 | dasatinib -0.02 | [7] -0.012 | [8] 0.014 | [9] 0.04 | tipifarnib 0.004 | mubritinib 0.023

CETN2 (UniProt P41208)
Chain of UniProt P41208 (P41208 whole entry, looked up): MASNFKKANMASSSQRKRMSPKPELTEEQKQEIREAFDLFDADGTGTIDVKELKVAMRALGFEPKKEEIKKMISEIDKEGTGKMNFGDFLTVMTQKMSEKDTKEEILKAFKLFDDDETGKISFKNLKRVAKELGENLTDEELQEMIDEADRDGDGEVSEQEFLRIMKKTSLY
inactive: [1] 0.011 | crizotinib 0.103 | [2] 0.066 | [3] 0.003 | duvelisib -0.003 | gandotinib 0.041 | tozasertib -0.01 | [4] -0.135 | doramapimod 0.017 | ispinesib 0.084 | bafetinib -0.029 | [5] -0.131 | nilotinib 0.071 | [6] -0.055 | dasatinib 0.081 | [7] -0.001 | [8] -0.013 | [9] 0.03 | tipifarnib 0.216 | mubritinib 0.036

COASY isoform 2 (UniProt Q13057)
Chain of UniProt Q13057 (Q13057 whole entry, looked up): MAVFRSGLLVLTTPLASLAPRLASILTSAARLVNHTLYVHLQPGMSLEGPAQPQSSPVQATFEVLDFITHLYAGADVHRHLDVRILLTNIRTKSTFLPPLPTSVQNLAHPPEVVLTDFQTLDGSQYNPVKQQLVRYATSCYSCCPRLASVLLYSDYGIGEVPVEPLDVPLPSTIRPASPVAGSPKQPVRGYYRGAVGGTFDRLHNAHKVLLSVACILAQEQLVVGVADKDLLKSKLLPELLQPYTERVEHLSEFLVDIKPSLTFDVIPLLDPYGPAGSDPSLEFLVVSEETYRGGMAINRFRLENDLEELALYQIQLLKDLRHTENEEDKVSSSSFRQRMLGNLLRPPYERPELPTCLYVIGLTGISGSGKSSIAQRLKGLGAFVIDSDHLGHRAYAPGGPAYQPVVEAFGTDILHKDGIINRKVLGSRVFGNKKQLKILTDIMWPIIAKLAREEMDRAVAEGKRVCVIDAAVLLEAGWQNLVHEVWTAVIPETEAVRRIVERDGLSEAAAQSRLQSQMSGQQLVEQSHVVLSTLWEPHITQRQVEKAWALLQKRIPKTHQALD
inactive: [1] -0.052 | crizotinib -0.071 | [2] 0.133 | [3] -0.09 | duvelisib 0.058 | gandotinib -0.058 | tozasertib -0.031 | [4] 0.045 | doramapimod -0.063 | ispinesib -0.057 | bafetinib -0.009 | [5] 0.089 | nilotinib -0.19 | [6] 0.001 | dasatinib -0.132 | [7] 0.005 | [8] 0.037 | [9] -0.062 | tipifarnib -0.102 | mubritinib -0.196

CCAR1 (UniProt Q8IX12)
Chain of UniProt Q8IX12 (Q8IX12 whole entry, looked up): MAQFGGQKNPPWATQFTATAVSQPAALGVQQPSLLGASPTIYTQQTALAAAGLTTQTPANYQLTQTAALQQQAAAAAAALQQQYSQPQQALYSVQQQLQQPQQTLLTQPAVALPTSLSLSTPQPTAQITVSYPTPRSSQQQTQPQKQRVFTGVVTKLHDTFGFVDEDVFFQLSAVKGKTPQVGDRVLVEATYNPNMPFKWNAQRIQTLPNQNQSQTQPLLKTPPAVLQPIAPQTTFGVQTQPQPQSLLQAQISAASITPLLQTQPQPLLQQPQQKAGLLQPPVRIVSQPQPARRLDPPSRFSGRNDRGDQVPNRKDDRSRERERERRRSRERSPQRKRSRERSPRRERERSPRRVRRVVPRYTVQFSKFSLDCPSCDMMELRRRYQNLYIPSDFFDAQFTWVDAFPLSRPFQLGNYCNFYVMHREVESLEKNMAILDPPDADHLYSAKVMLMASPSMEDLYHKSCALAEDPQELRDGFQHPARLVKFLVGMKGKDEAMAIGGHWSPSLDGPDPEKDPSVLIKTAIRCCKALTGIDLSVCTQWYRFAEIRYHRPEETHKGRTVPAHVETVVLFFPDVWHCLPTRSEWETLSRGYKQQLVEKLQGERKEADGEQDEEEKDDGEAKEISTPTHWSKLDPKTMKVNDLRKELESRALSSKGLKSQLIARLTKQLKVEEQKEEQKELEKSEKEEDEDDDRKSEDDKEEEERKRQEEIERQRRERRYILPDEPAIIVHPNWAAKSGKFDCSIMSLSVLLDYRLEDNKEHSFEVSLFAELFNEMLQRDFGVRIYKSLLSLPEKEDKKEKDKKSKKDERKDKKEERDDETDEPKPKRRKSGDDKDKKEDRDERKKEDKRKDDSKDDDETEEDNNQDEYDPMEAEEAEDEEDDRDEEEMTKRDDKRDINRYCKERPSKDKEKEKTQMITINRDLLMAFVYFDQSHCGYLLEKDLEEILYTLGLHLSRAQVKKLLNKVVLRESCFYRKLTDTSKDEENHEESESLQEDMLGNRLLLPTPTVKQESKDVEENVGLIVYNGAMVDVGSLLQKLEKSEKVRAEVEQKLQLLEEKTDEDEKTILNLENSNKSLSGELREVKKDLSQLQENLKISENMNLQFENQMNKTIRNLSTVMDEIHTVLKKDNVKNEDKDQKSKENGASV
inactive: [1] 0.004 | crizotinib -0.238 | [2] 0.034 | [3] -0.016 | duvelisib 0.012 | tozasertib -0.063 | [4] 0.067 | doramapimod -0.03 | ispinesib -0.102 | bafetinib 0.036 | [5] 0.036 | nilotinib -0.055 | [6] -0.033 | dasatinib -0.112 | [7] -0.095 | [8] 0.079 | [9] 0.019 | tipifarnib -0.091 | mubritinib 0.122
active: gandotinib -0.263

CASP3 (UniProt P42574)
inactive: [1] 0.017 | crizotinib 0.036 | [2] -0.059 | [3] -0.057 | duvelisib -0.025 | gandotinib -0.019 | tozasertib -0.036 | [4] -0.05 | doramapimod -0.022 | ispinesib -0.004 | bafetinib -0.031 | [5] -0.042 | nilotinib 0.013 | [6] -0.012 | dasatinib 0.002 | [7] -0.007 | [8] 0.008 | [9] -0.022 | tipifarnib -0.055 | mubritinib 0.007

CCNH (UniProt P51946)
inactive: [1] -0.033 | crizotinib 0.033 | [2] 0.048 | [3] -0.031 | duvelisib 0.037 | gandotinib 0.013 | tozasertib 0.046 | [4] -0.01 | doramapimod -0.086 | ispinesib 0.098 | bafetinib -0.064 | [5] -0.01 | nilotinib -0.008 | [6] 0.113 | dasatinib 0.023 | [7] -0.056 | [8] -0.005 | [9] 0.005 | tipifarnib 0.051 | mubritinib 0.08

CLCN7 (UniProt P51798)
Chain of UniProt P51798 (P51798 whole entry, looked up): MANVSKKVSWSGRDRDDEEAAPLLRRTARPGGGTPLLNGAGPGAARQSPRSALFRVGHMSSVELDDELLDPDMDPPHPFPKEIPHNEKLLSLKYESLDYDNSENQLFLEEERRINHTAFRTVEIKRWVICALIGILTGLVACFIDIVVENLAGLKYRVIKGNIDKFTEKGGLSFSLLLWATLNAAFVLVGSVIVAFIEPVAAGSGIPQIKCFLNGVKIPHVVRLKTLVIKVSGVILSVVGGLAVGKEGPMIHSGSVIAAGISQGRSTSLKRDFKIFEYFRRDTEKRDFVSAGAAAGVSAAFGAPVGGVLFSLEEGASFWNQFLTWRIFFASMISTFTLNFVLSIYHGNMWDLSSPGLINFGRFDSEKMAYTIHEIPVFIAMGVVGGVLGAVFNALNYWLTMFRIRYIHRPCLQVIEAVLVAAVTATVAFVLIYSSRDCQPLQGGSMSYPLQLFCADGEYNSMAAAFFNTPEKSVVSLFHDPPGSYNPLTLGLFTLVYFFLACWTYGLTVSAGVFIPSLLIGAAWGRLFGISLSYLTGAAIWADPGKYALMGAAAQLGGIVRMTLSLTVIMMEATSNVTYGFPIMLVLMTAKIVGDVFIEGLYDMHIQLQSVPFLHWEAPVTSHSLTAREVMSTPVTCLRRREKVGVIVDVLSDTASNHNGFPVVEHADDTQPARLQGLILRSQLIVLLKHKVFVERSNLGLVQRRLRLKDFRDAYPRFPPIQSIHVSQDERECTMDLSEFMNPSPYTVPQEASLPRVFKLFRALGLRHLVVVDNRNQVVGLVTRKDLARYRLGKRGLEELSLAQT
active: crizotinib -0.814 | ispinesib -0.952
inactive: [1] -0.037 | [2] 0.018 | [3] -0.091 | duvelisib -0.089 | gandotinib -0.193 | tozasertib -0.031 | [4] 0.028 | doramapimod -0.008 | bafetinib -0.24 | [5] 0.083 | nilotinib -0.035 | [6] -0.012 | dasatinib -0.091 | [7] -0.111 | [8] 0.011 | [9] 0.049 | tipifarnib 0.038 | mubritinib -0.02
